# This is a sample that favours compounds with a hit; in the whole collection about 0.92% have one here.
# Tb PYK inh: qHTS of Trypanosoma Brucei Inhibitors. pyruvate kinase (Trypanosoma brucei), Q57TT1. TbPYK enzyme, Kinase-Glo Plus ATP luminescence, 45 min. Potency, µM (doses to about 76.8 µM), for inactives: at the highest dose activity, negative = inhibition, usual class: inhibitors. 0.12% of 410,000 active; note: potency is the fitted concentration of half-maximal effect; % is set by controls: 0 for no effect and ±100 for the full control effect; nearly all actives have a fitted effect of over 50% in size
#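 Luminescent Kinase-Glo Plus end-point after 45 min room-temperature reaction of T. brucei pyruvate kinase started with 130 uM ADP (final). Buffer TEA 50 mM pH 7.2 with KCl, MgCl2, BSA, Tween-20; titration-based qHTS with fitted concentration-effect curves.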
# RE007 growth inh: qHTS Assay for Inhibitors of the HIV-1 protein Vpr; Potency, µM (titrated, usually from 92.2 µM), for the others: top-dose activity change, negative = less growth, most hits filed as inhibitors; 0.21% of 360,000 active; S. pombe RE007 Vpr strain, BacTiter-Glo ATP luminescence, 24 h; active = well fitted falling curve with a large enough effect; inconclusive = small, poorly fitted or top-dose-only effect; inactive = no such curve, though single readings can be large or run the other way; note: potency is the fitted concentration of half-maximal effect; % is set by controls: 0 for no effect and ±100 for the full control effect; nearly all actives have a fitted effect of over 50% in size
#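 Fission yeast strain RE007, carrying one chromosomally integrated HIV-1 vpr copy, was seeded at OD 0.01 in PMG+AL medium with 23 nL pinned compound. After 24 h at 30 °C and 99% humidity, viability was read by BacTiter-Glo luminescence.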
# NS1 inh: qHTS Assay for Inhibitors of Influenza NS1 Protein Function; Potency, µM (series often up to 46.1 µM), inactives show at the highest dose activity, positive = more growth; 0.4% of 270,000 active; calls by dose curve; note: potency is the fitted concentration of half-maximal effect; actives are rising curves; nearly all actives have a fitted effect of over 50% in size
#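 Read-out: OD600 growth recovery of NS1-expressing budding yeast. Cells grown overnight at 30C in -URA glucose medium, washed, resuspended and diluted 1:100 in 2% galactose assay medium, pH 6.0. Same strain lacking NS1 served as positive control.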
# AMA1 RON2 block: qHTS for Inhibitors of AMA1-RON; Towards Development of Antimalarial Drug Lead: Primary Screen | Potency, µM (highest dose often 58.2 µM), inactives show top-dose activity change, negative = inhibition, usual class: inhibitors | AID 720542, 2013 | AlphaScreen AMA1-biotinylated RON2 peptide binding | 0.2% of 360,000 active | Plasmodium falciparum AMA1 (3D7) - RON2 peptide interaction;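 note: potency is the fitted concentration of half-maximal effect; 0% = vehicle wells and -100% = peptide control; nearly all actives have a fitted effect of over 45% in size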
#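 AMA1 (3D7) with his tag at 25 nM final met compounds first, then biotinylated RON2 peptide at 25 nM; detection used donor plus acceptor beads, 10 µg/mL apiece, read by AlphaScreen after 30 min at room temperature.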
# LmPK inh: qHTS Assay for Inhibitors of Leishmania Mexicana Pyruvate Kinase (LmPK) | 0.37% of 290,000 active | Potency, µM (titrated, usually from 57.5 µM), for the others: at the highest dose activity change, negative = inhibition, hits mostly inhibitors | purified LmPK, Kinase-Glo ATP luminescence, 1 h; note: potency is the fitted concentration of half-maximal effect; % is set by controls: 0 for no effect and ±100 for the full control effect
# Target sequence (Q27686 whole entry, looked up): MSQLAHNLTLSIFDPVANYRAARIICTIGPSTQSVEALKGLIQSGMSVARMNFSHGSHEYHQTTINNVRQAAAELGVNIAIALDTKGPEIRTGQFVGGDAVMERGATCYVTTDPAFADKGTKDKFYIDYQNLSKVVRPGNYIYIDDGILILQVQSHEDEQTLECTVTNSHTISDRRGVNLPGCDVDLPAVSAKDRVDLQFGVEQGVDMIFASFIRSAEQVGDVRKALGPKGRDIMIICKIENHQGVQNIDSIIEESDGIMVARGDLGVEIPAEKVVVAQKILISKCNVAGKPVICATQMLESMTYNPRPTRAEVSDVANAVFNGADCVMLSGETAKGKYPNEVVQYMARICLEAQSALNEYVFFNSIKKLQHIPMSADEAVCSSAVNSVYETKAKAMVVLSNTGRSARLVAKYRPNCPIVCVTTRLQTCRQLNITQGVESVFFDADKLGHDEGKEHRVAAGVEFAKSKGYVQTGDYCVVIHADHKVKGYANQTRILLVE
#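 Purified LmPK (0.1 nM) with 0.5 mM PEP and 0.1 mM ADP in imidazole buffer pH 7.2 with MgCl2/KCl, 1 h at room temperature. ATP formed was read by luciferase luminescence and normalized to no-enzyme and uninhibited controls.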
# NS1 inh valid: Assay for Inhibitors of Influenza NS1 Protein Function: Hit Validation; activity change, negative = inhibition, % at 32.9 µM; shares compounds with NS1 inh; 1,400 tested, under 10 active; influenza NS1 function cell assay, 15-point titration; calls by dose curve; note: 0% is about no effect
# PR8 titer: Assay for Inhibitors of Influenza NS1 Protein Function: Influenza virus replication assay in MDCK cells infected with virus A/PR/8/34. 30% of 95 active. shares compounds with NS1 inh. virus titer (log TCID50), log10 TCID50 at 5 µM. MDCK infected influenza A/PR/8/34, virus titer TCID50; active compounds read low; call rule not given here
# An asterisk follows results filed as active; ? = inconclusive; nt = no result given; [ ] = remark or other dose. Unless noted, calls come from the whole dose curve; as a rule, active = well fitted curve in the direction sought with a large enough effect; inconclusive = small, poorly fitted or top-dose-only effect, or another doubt; inactive = no such curve, though single readings can be large; an effect the other way counts as inactive or inconclusive.
SMILES,Tb PYK inh,RE007 growth inh,NS1 inh,AMA1 RON2 block,LmPK inh,NS1 inh valid,others
Cc1cc(C(=O)Cn2nnc(-c3ccc(Cl)cc3)n2)c(C)n1CC1CCCO1 (stereo unspecified),14%,5%,7.9µM*,-4%,11%,-38,
COc1cc(CN(C(=O)COc2ccccc2)c2ccccn2)cc(OC)c1OC,1%,nt,nt,nt,nt,nt,
O=c1ccc(Cc2ccc(Cl)cc2)n[nH]1,1%,6%,2%,10%,-2%,nt,
Cc1ccccc1S(=O)(=O)Nc1nc2ccccc2nc1N1CCc2ccccc2C1,6%,5%,18µM*,10%,-4%,-7,
Cc1c(C)c2ccc(OC(C)C(=O)N[C@@H](Cc3c[nH]c4ccccc34)C(=O)O)c(C)c2oc1=O (stereo partly specified),7%,5%,10µM*,-12%,-4%,19,
C[C@H]1CC[C@@]2(NC1)O[C@@H]1C[C@@H]3[C@@H]4CC=C5C[C@@H](O)CC[C@]5(C)[C@@H]4CC[C@]3(C)[C@H]1[C@@H]2C,nt,nt,-52%,nt,nt,nt,
Cc1ccnc(NC(=O)CCC(=O)N(CC(=O)NC2CCCCC2)c2ccc3c(c2)OCO3)c1,-8%,7%,22µM*,-1%,-2%,-9,
COc1cccc(Nc2ccc3cc(S(=O)(=O)N4CCC(C)CC4)ccc3n2)c1,-1%,nt,nt,nt,nt,nt,
COc1ccc(C(=O)N/C(=C/c2cccc3ccccc23)C(=O)NCCc2c[nH]c3ccccc23)cc1OC,8%,8%,11µM*,-12%,1%,?,
CCN(CC)c1nc(N)n(CCSC(=S)N(C)C)c(=O)n1,1%,-8%,?,-5%,-5%,3,
CCCOP(=O)(c1ccc(N(C)C)cc1)C(Nc1ccccc1)c1ccc(N(C)C)cc1 (stereo unspecified),-12%,-3%,20µM*,-15%,7%,9,
c1nc(NC2CCCCC2)c2[nH]cnc2n1,nt,0%[3.69 µM],1%,-1%,1%,nt,
CCOc1cccc(N2C(=O)CC(N(CCc3ccc(OC)c(OC)c3)C(=O)CC)C2=O)c1 (stereo unspecified),0%,-1%,-11%,-11%,0%,nt,
O=C1CCC(c2ccccc2)c2ccccc21 (stereo unspecified),4%,7%,nt,3%,nt,nt,
CC(=O)c1cccc(S(=O)(=O)N2CCN(c3nc4cc(C)cc(C)c4cc3C#N)CC2)c1,-4%,2%,10µM*,10%,-1%,0,
Cc1cc(OCCSc2nnc(-c3cccs3)n2C)ccc1Cl,4%,-17%,-169%,40%,-1%,nt,
O=C(O)c1cc(N/N=C/c2ccc(N3CCOCC3)s2)ccc1Cl,?,8%,11µM*,1%,1%,23,
Cn1cccc1CC(=O)N/N=C\c1cccs1,2%,-6%,27%,0%,0%,nt,
O=C(O)CC(CC(=O)Nc1ccc(-n2ccc(C(F)(F)F)n2)cc1)c1ccccc1 (stereo unspecified),-11%,10%,?,-10%,3%,-5,
C/C=C/c1ccc(OCCCNC2CCCC2)c(OC)c1,0%,-29%,-3%,-16%,-1%,nt,
O=C(NCCc1ccccc1)c1ccc2c(c1)N(Cc1ccc(Cl)cc1)C(=O)c1ccccc1S2(=O)=O,2%,nt,nt,nt,nt,nt,
c1nc(NC2CCCCCC2)c2[nH]cnc2n1,0%,0%,10µM*,4%,-3%,-24,
CCCCNC(=O)CS(=O)Cc1nc(-c2cccs2)oc1C (stereo unspecified),-12%,-7%,11µM*,24%,-1%,5,
COc1ccc(/C=N/NC(=O)c2ccc(CN3C(=O)c4cccc5cccc3c45)cc2)cc1O,-3%,-3%,nt,36%,15%,nt,
CCCCN1CC(O)C(O)C(O)C1CO (stereo unspecified),0%,nt,nt,nt,nt,nt,
SMILES,Tb PYK inh,RE007 growth inh,NS1 inh,AMA1 RON2 block,LmPK inh,NS1 inh valid,others
COc1ccc2c(CNCCc3ccc(SC)cc3)c(C(=O)O)n(Cc3ccc(F)cc3)c2c1,-15%,nt,nt,nt,nt,nt,
CCOC(=O)N1CCN(C(=O)CC(=O)Nc2ccc3nc4n(c(=O)c3c2)CCCCC4)CC1,-6%,27%,-3%,-1%,-2%,nt,
O=C(CN1CCCCCC1=O)OCc1ncc(-c2ccccc2)o1,5%,-15%,0.45µM*,-8%,-7%,0,PR8 titer=8.5
CCc1ccc(NC(=O)CCn2c(-c3ccc(OC)cc3)cc(C(C)=O)c2C)cc1,5%[15.4 µM],nt,nt,nt,nt,nt,
O=C1CSCN1c1cc(Cl)ccc1Cl,0%,-13%,?,-5%,4%,9,
CCc1ccc(OCc2nc(-c3ccccn3)no2)c(Br)c1,-1%,-24%,-95%,2%,?,nt,
O=C(NCc1ccccc1)NC1CCS(=O)(=O)C1 (stereo unspecified),1%,10%,0%,?,-1%,nt,
COc1ccc(NC(=O)Nc2cccs2)cc1OC,2%,2%,?,-1%,5%,18,
Cc1ccc(NNC2CC(=O)N(c3cccc(Cl)c3)C2=O)cc1 (stereo unspecified),0%,4%,nt,11%,5%,nt,
CCN(CC)C(=O)c1sc2nc(-c3cccs3)cc(-c3ccc(Cl)cc3)c2c1N,-16%,2%,4.5µM*,21%,-1%,?,
Cc1cc(C(=O)CSc2nnc(-c3ccc(Cl)cc3)n2C)c(C)n1CC1CCCO1 (stereo unspecified),1%,-2%,-3%,-1%,-2%,nt,
Cc1ccccc1-c1nc(CS(=O)CC(=O)N2CCC3(CC2)OCCO3)c(C)o1 (stereo unspecified),-4%,-7%,1.1µM*,-1%,0%,5,PR8 titer=8.3
Cc1c(N/N=C(\C#N)C(=O)c2ccc(Cl)cc2)c(=O)n(-c2ccccc2)n1C,-13%,1%,?,2%,4%,?,
O=C(NN=Cc1ccc2c(c1)OCO2)c1ccccc1,4%,10%,nt,65%,nt,nt,
CCOC(=O)Cc1cc(=O)n(-c2nc3ccccc3s2)[nH]1,-4%,3%,10µM*,-27%,-1%,0,
COc1ccc(CCNC(=O)c2cc3sccc3n2Cc2ccc(Cl)cc2)cc1OC,4%,nt,nt,nt,nt,nt,
Cc1ccc(S(=O)(=O)N2CC(=NO)C2)cc1,-6%,-21%,6.3µM*,22%,-5%,14,
CCOc1ccc(NC(=O)c2cccnc2C(=O)O)cc1,2%,3%,4.5µM*,13%,2%,2,

# High-throughput results (PubChem BioAssay)
